In the supplement of paper PMC12067926:
Values without a mark were called inactive.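 Rule for the calls: active = growth AUC significantly below the DMSO wells by Dunnett test; inactive = the rest.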

The molecules below were run on Carnobacterium 1 (Carnobacterium gallinarum) (assay: relative growth (AUC of 72 h growth curve relative to DMSO control, dAUC) (ratio); higher = more growth (less inhibition), active = hit call of the paper). Conditions: 20 µM.
Description: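 Environmental bacterial isolates (Iceland stream sediment and Silwood Park soil) and whole stream-sediment communities were grown in LB from a 1:100 dilution with each pesticide at 20 µM (1% DMSO). A600 was read hourly for 72 h and the area under a spline-fitted growth curve (AUC) was computed. dAUC is the mean AUC of 3 biological replicates divided by the mean AUC of the DMSO controls. Significance was tested by Dunnett's test against the DMSO control.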

Compound	relative growth
CC[C@H]1CCC[C@H](O[C@H]2CC[C@H](N(C)C)[C@@H](C)O2)[C@@H](C)C(=O)C2=C[C@@H]3[C@@H](C=C(C)[C@@H]4C[C@@H](O[C@@H]5O[C@@H](C)[C@H](OC)[C@@H](OC)[C@H]5OC)C[C@@H]34)[C@@H]2CC(=O)O1.CC[C@H]1CCC[C@H](O[C@H]2CC[C@H](N(C)C)[C@@H](C)O2)[C@@H](C)C(=O)C2=C[C@H]3[C@@H]4C[C@H](O[C@@H]5O[C@@H](C)[C@H](OC)[C@@H](OC)[C@H]5OC)C[C@H]4C=C[C@H]3C2CC(=O)O1	0.952
CCOC(=O)OC1=C(c2cc(C)ccc2C)C(=O)N[C@]12CC[C@@H](OC)CC2	1.17
CCCN(CCOc1c(Cl)cc(Cl)cc1Cl)C(=O)n1ccnc1	1.08
CCOCN(C(=O)CCl)c1c(C)cccc1CC	1
CNC(=O)ON=C(C)SC	1.18
N#Cc1nn(-c2c(Cl)cc(C(F)(F)F)cc2Cl)c(N)c1[S+]([O-])C(F)(F)F (configuration not stated)	0.821
Fc1ccc(Oc2ccnc3cc(Cl)cc(Cl)c23)cc1	1.13
COC(=O)c1ccccc1S(=O)(=O)NC(=O)Nc1nc(C)nc(OC)n1	1.2
CCCCCCCCCCCCNC(=N)N	0.0114 (active)
CSc1nnc(C(C)(C)C)c(=O)n1N	1.38
OC(Cc1ccccc1Cl)(Cn1nc[nH]c1=S)C1(Cl)CC1 (configuration not stated)	0.829
CCCC1COC(Cn2cncn2)(c2ccc(Cl)cc2Cl)O1 (configuration not stated)	0.835
CCCCN(CCCC)SN(C)C(=O)Oc1cccc2c1OC(C)(C)C2	1.51
N#Cc1c(Cl)c(Cl)c(Cl)c(C#N)c1Cl	1.11
O=C(O)c1nc(Cl)ccc1Cl	0.925
N#Cc1c[nH]cc1-c1cccc2c1OC(F)(F)O2	1.07
C#CCOc1ccc(CCNC(=O)C(OCC#C)c2ccc(Cl)cc2)cc1OC (configuration not stated)	1.18
Nc1c([N+](=O)[O-])ccc(Oc2ccccc2)c1Cl	0.792
CCc1cnc(C2=NC(C)(C(C)C)C(=O)N2)c(C(=O)O)c1 (configuration not stated)	1.06
CC(C)OC(=O)Nc1cccc(Cl)c1	1.5
O=C(O)COc1ccc(Cl)cc1Cl	1.06
CCCSP(=O)(OCC)Oc1ccc(Br)cc1Cl (configuration not stated)	0.842
COc1ncc(F)c2nc(S(=O)(=O)Nc3c(F)cccc3F)nn12	1.1
CCCC(Cn1cncn1)c1ccc(Cl)cc1Cl (configuration not stated)	1.13
Cc1cc(C)c(C2=C(OC(=O)CC(C)(C)C)C3(CCCC3)OC2=O)c(C)c1	1.01
CC(C)N(C(=O)COc1nnc(C(F)(F)F)s1)c1ccc(F)cc1	1.04
Fc1ccc([C@]2(Cn3cncn3)O[C@H]2c2ccccc2Cl)cc1 (racemic)	0.995
